Bioassay records (PubChem BioAssay)
Hits are enriched below; roughly 3.4% of the tested compounds scored in any of these assays.
TEAD-YAP inh: TEAD-YAP interaction inhibition | AID 1259422 | HEK-TIYL cells, TEAD-Gal4/YAP UAS-luciferase luminescence | 1.4% of 640,000 active | inhibition, % at 9.12 µM; in the data active means inhibition above about 32%;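 further: 0% = median of test compound wells and 100% = reference inhibitor wells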
MITF inh: human MITF inhibition, primary screen; O75030; AlphaScreen MITF homodimerization, bead proximity signal; inhibition, % at 2.6 µM; 0.91% of 650,000 active; AID 1259374; in the data active means inhibition above about 50%;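 further: 0% = vehicle wells with protein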
FBW7 activator: human FBW7 E3 ligase activation, primary screen. Q969H0. AlphaScreen FBW7–phospho-cyclin E peptide binding, activator screen. normalized activity (activation), % at 26.1 µM. 0.13% of 650,000 active. AID 1259310; in the data active means normalized activity above about 1.9%;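 further: purified mutant Fbw7 with reduced substrate affinity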
GPR151 activ: human GPR151 activation; Q8TDV0; PathHunter beta-arrestin GPR151 cells, luminescence; activation, % at 11.2 µM; 1% of 650,000 active; in the data active means activation above about 4.9%;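 further: 0% = median of compound wells and 100% = cells with positive control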
Active calls of the source: *.

SMILES	TEAD-YAP inh	MITF inh	FBW7 activator	GPR151 activ
CCOC(=O)C1CCN(c2ccc3nncn3n2)CC1	5	2	0	1
O=C(Cc1ccc(-c2ccccc2)cc1)N1CCCC(c2nc(-c3ccncc3)n[nH]2)C1 (stereo not given)	7	5	0	-1
COC(=O)/C=C1\S/C(=N\N=C\c2ccco2)NC1=O	-2	-4	0	3
CC(C)(C)OC(=O)N1CCC(c2nc(-c3nc4ccc(-c5ccncc5)cc4[nH]3)cs2)CC1	94*	-5	0	4
COc1ccc(Cl)cc1C(=O)N1CCN(c2ccccc2OC)CC1	54*	6	0	-1
CC1CCC2(CC1)NC(=O)N(CN(C)Cc1cccs1)C2=O (stereo not given)	-1	-15	0	-2
CCN(CC)c1ccc(C(=O)c2ccc(N(CC)CC)cc2)cc1	34*	1	0	2
Cc1ccc2nc(-c3ccc(O)cc3O)cn2c1	80*	0	0	1
CCc1ccc2nc3sc(C(N)=O)c(N)c3cc2c1	92*	11	0	-3
Cc1ccccc1S(=O)(=O)Cc1ccc(C(=O)N2CCCCC2)o1	-2	8	0	0
COCC(C)n1c(C)cc(C(=O)COC(=O)c2cccc(C)c2C)c1C (stereo not given)	46*	7	0	0
O=C(NNc1ccc(C(F)(F)F)cc1[N+](=O)[O-])C(F)(F)F	9	23	2.5*	0
COc1ccccc1/C=C/c1nn2c(COc3ccccc3)nnc2s1	-5	-10	1	1
CC(=O)Oc1ccc(C(=O)N2CCN(c3cccc(C)c3C)CC2)cc1	51*	7	0	1
O=[N+]([O-])c1ccc(Nc2nccs2)c([N+](=O)[O-])c1	59*	5	0	-1
CCOc1ccc(-n2c(SCC#N)nc3c(sc(=S)n3-c3ccc(C)cc3C)c2=O)cc1	8	2	0	0
CC(=O)NC(=S)Nc1sc2c(c1C#N)CCCCC2	66*	1	0	-2
CC(=O)N1CCc2c(sc(NC(=O)/C=C/c3ccc([N+](=O)[O-])cc3)c2C#N)C1	2	2	0	0
CCOC(=O)c1cnc2ccc(C)cc2c1NCCCN1CCOCC1	38*	-20	0	0
Cc1cc(Br)c(S(=O)(=O)N2CCCCC2)cc1C	1	12	0	-1
Cc1ccc(OCC(=O)Nc2ccccc2)c(Br)c1	70*	4	0	0
COc1ccc(-n2ncc3c(Nc4cccc(OC)c4)ncnc32)cc1	46*	4	0	1
CCCC(=O)NCCN1CCN(S(=O)(=O)c2ccccc2)CC1	-13	1	0	4
Oc1cccc(-c2cnc3c(Nc4ccc5[nH]ccc5c4)nccn23)c1	97*	-9	0	-2
CC1CCCN(CCCNC(=O)C2c3ccccc3C(=O)N(C)C2c2cccs2)C1 (stereo not given)	7	5	1	-1
SMILES	TEAD-YAP inh	MITF inh	FBW7 activator	GPR151 activ
Cc1ccc(C(C)(C)C)c(OCC(=O)Nc2nccs2)c1	50*	11	0	-1
Cc1ccc(/C=N/Nc2nnc(Cc3ccccc3)c(=O)[nH]2)o1	7	12	0	1
CCCn1c(SCC(=O)Nc2ccc(C)c(S(=O)(=O)N(C)C)c2)n[nH]c1=O	6	1	0	-3
Cc1ccc(C)c(Oc2coc3cc(OC(=O)c4ccc(Br)cc4)ccc3c2=O)c1	-1	5	0	-2
Cc1ccc(C)c(Nc2nc(NCCN(C)C)nc3nccnc23)c1	-4	-11	2.1*	-2
CCCCNCC(=O)NN(c1ccccc1)c1ccccc1	-7	29	0	0
Cc1cccc(Cn2cc(SCC(=O)NCc3ccco3)c3ccccc32)c1	36*	-4	0	3
C=CCOC(=O)c1[nH]c2c(c1C)C(=O)CC(c1cc(OC)ccc1OC)C2 (stereo not given)	42*	-4	0	0
